BAZ2B block: qHTS Assay for Inhibitors of BAZ2B; Bromodomain adjacent to zinc finger domain protein 2B (Homo sapiens), Q9UIF8; AlphaScreen BAZ2B-H3K14Ac peptide displacement; 360,000 tested, 4.4% active; Potency, µM (highest dose often 114 µM), usual class: inhibitors; note: nearly all actives have a fitted effect of over 60% in size
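In this displacement format the biotinylated H3(5-23) peptide acetylated at Lys14 serves as ligand at 50 nM, with BAZ2B at 50 nM in PBS pH 7.4 containing 0.01% Tween-20. Donor and acceptor beads are 10 ug/mL final.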
L3MBTL1 block: qHTS Assay for the Inhibitors of L3MBTL1; Potency, µM (highest dose often 57.1 µM), most hits filed as inhibitors; 230,000 tested, 0.66% active; Lethal(3)malignant brain tumor-like protein 1 (Homo sapiens), Q9Y468; AlphaScreen L3MBTL1–H3K9me1 peptide binding; note: nearly all actives have a fitted effect of over 60% in size
Target sequence (Q9Y468 whole entry, looked up): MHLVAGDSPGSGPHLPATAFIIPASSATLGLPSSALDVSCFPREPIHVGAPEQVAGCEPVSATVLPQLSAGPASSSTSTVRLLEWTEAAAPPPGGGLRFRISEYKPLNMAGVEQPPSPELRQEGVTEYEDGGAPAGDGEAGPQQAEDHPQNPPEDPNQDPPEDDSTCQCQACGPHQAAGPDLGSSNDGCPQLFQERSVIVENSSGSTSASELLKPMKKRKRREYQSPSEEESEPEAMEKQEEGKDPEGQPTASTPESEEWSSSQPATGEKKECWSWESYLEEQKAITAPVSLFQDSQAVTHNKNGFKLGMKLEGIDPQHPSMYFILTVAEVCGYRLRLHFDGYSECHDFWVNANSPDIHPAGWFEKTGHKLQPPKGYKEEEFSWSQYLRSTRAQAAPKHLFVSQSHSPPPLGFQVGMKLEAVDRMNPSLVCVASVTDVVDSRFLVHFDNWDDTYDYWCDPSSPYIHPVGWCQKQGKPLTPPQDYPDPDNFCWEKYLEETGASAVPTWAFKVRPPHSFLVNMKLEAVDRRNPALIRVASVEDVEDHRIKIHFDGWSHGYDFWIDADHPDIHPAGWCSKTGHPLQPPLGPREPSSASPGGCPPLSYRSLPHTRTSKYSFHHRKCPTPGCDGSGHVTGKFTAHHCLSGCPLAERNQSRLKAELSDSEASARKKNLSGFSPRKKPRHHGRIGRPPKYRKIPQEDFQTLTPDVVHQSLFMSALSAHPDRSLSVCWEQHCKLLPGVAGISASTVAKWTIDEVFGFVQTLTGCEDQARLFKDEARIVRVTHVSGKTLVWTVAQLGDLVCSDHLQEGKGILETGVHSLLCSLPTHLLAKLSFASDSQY
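L3MBTL1 50 nM + b-AHA-H3(1-15)K9me1 75 nM, 30 min RT; compound added, 30 min RT; streptavidin donor/Ni-chelate acceptor beads 10 ug/mL each final, 30 min RT dark; AlphaScreen read.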
HP1b binding inh: HTS for Inhibitors of HP1-beta Chromodomain Interactions with Methylated Histone Tails | Chromobox protein homolog 1 (Homo sapiens), P83916 | AlphaScreen HP1-beta / biotin-H3K9me3 peptide binding | Potency, µM (doses to about 114 µM), hits mostly inhibitors | 390,000 tested, 0.56% active; note: nearly all actives have a fitted effect of over 70% in size
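Compound inhibition of the preformed complex between 50 nM HP1-beta and 50 nM biotinylated H3K9me3 peptide was read by AlphaScreen. Buffer was PBS pH 7.4 with 0.01% Tween-20. Incubations ran 30 min at room temperature, with 10 ug/mL donor/acceptor beads.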
G9a inh: qHTS Assay for Inhibitors of Histone Lysine Methyltransferase G9a. Potency, µM (series often up to 102 µM), usual class: inhibitors. Histone-lysine N-methyltransferase EHMT2 (Homo sapiens), Q96KQ7. 350,000 tested, 8.8% active. G9a H3K9 monomethylation, AlphaScreen, 2 h. AID 504332, 2011; note: nearly all actives have a fitted effect of over 75% in size
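Readings reflect AlphaScreen signal from monomethyl-H3K9 antibody detection. HMT at 20 nM; substrate b-H3K9 500 nM; cofactor SAM 20 uM; 2 h RT reaction; compounds tested as titrations in qHTS with 15 min preincubation.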
PI5P4Ka inh: qHTS for Inhibitors of phosphatidylinositol 5-phosphate 4-kinase (PI5P4K) | max response, % | AID 652105, 2013 | Phosphatidylinositol 5-phosphate 4-kinase type-2 alpha (Homo sapiens), P48426 | 330,000 tested, 1.2% active | PI5P4Kalpha enzyme, ADP-Glo luminescence, 60 min; active compounds read low; active = max response of -50% or lower; inconclusive = between -30% and -50%; inactive = -30% or higher; note: value at the top dose of about 77 µM
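Enzyme plus substrate dispensed, test compounds pinned in, then ATP (5 microM final) added. After 60 min at RT, ADP-Glo reagent 1 for 45 min and reagent 2 for 30 min preceded luminescence imaging.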
JMJD2A Tudor inh: qHTS Assay for Inhibitors of JMJD2A-Tudor Domain | Potency, µM (top dose mostly 114 µM), hits mostly inhibitors | 390,000 tested, 4.4% active | AlphaScreen JMJD2A-Tudor / H3K4me3 peptide binding | Lysine-specific demethylase 4A (Homo sapiens), O75164; note: nearly all actives have a fitted effect of over 50% in size
Hits are given with their value; . = inactive; ? = inconclusive; / = no result shown; [ ] = dose if it differs, or a comment. An excerpt weighted towards active compounds, which were near 11% of everything screened. Unless noted, calls come from the whole dose curve; as a rule, active = well fitted inhibition curve with a large enough effect; inconclusive = small, poorly fitted or top-dose-only effect; inactive = no such curve, though single readings can be large or run the other way.

SMILES | BAZ2B block | L3MBTL1 block | HP1b binding inh | G9a inh | PI5P4Ka inh | JMJD2A Tudor inh
O=C(NCc1ccc(Cl)cc1)c1cnc2sc(N3CCOCC3)nn2c1=O | . | / | . | . | / | .
CCOC(=O)CCCNC(=O)CSc1nc2ccc(OCC)cc2[nH]1 | . | . | . | .[0.0925 µM] | . | .
O=C(O)COc1ccccc1/C=C1\SC(=Nc2ccc(F)cc2)N(c2ccc(F)cc2)C1=O | 79µM | .[2.29 µM] | . | ? | . | .
Cc1snc(SCC(=O)c2ccc([N+](=O)[O-])cc2)c1C#N | 14µM | . | ? | 1.8µM | -57 | .[11.4 µM]
CCCN(CCC)C(=O)Cn1c(=O)n(-c2cccc(C(F)(F)F)c2)c(=O)c2c(C)c(C)sc21 | . | / | . | . | / | .
CCOC(=O)C1=NNC(C(=O)c2ccccc2)C1c1ccc(Cl)cc1 (stereo unspecified) | . | / | . | / | . | .
COc1cc(OC)cc(C(=O)NCC(=O)OCC(=O)Nc2ncc(Cl)cc2Cl)c1 | . | . | . | 71µM | . | .
O=C1NC(c2cccc3ccccc23)Nc2ccccc21 (stereo unspecified) | / | / | . | / | . | .
Cc1nnc(C)n1/N=C/c1cc(Br)cc(Br)c1O | 50µM | / | . | 1.6µM | -50 | .
CCn1nc(-c2ccccc2)c(-c2ccccc2)c(C(=O)Nc2ccc(NC(C)=O)cc2)c1=O | . | / | . | . | / | .
Cc1ccccc1N(C)C1=N[S+](=O)([O-])c2ccccc21 | / | / | / | / | / | .
Cc1cccc(NC(=S)c2nc3ccccc3s2)c1 | 8.9µM | ? | 28µM | / | . | 50µM
O=S1(=O)Nc2c(cc(Cl)c3ccc(Cl)nc23)-c2ccccc21 | / | / | ? | / | / | 40µM
CCCc1[nH][nH]c(=O)c1C(c1cccc(Cl)c1)C(C#N)C#N (stereo unspecified) | ? | / | . | 79.4µM | ? | .
CCCc1ccc(OCC(=O)Nc2sc3c(c2C(=O)OCC)CCC(C(C)(C)C)C3)cc1 (stereo unspecified) | . | / | . | . | / | .
COc1ccc2c(Sc3ccc(Cl)cc3)c(C(=O)NCCCN3CCCCC3)[nH]c2c1 | . | / | . | . | / | .
CCc1cccc(C)c1NC(=O)Cn1nnc(-c2nc(-c3ccccc3F)no2)c1N | 56µM | / | . | ? | / | .
Cc1[nH]n(C(N)=S)c(=O)c1N=Nc1ccc2ccccc2c1 | 25µM | . | ? | 32µM | . | 45µM
COc1cccc(N2CC(C(=O)Nc3nnc(SCC(=O)N4CCCC4)s3)CC2=O)c1 (stereo unspecified) | . | / | . | ? | ? | .
Cc1ccnc(NS(=O)(=O)c2ccc(NC(=O)C3COc4ccccc4O3)cc2)n1 (stereo unspecified) | . | / | ? | . | . | 18µM
COc1ccccc1CNC(=O)CCC1N=C2c3ccccc3N=C(SCc3cccc(Cl)c3)N2C1=O (stereo unspecified) | . | / | . | . | / | .
Cc1noc(C)c1-c1cccc(-c2nn3c(=O)cc(N4CCNCC4)nc3s2)c1 | / | / | / | / | / | .
COc1ccc(C(=O)Nc2nc3n(n2)C(c2ccc(Cl)cc2)C=C(c2ccccc2)N3)cc1OC (stereo unspecified) | 28.2µM | / | . | ? | / | 56.2µM
O=c1cc(NS(=O)(=O)c2ccccc2)nc(SCc2ccc(Cl)cc2)[nH]1 | 79.4µM | . | . | . | . | .
Oc1ccc(C2C(c3ccccc3)=NN=C(c3ccc(Cl)cc3)N2O)c(O)c1 (stereo unspecified) | . | . | . | 11µM | . | .
SMILES | BAZ2B block | L3MBTL1 block | HP1b binding inh | G9a inh | PI5P4Ka inh | JMJD2A Tudor inh
COC(=O)C1=C(O)/C(=C\c2cc(C)n(-c3ccccc3F)c2C)N=C1C | 56µM | / | . | ? | . | .
O=C(NCCS(=O)(=O)N1CCN(c2ccccc2)CC1)C(c1ccccc1)c1ccccc1 | . | / | . | . | / | .
CN(C)c1ccc(C=c2c3ccccc3n3c2cc(-c2ccc(Cl)cc2)[n+]3C)cc1 | / | / | 12.6µM | / | -57.1 | 44.7µM
CC(C)CC(=O)Nc1ccc(C(=O)NNC(=S)NC(=O)C2CCCCC2)cc1 | . | . | . | ? | / | 89µM
Cc1nnc(NC(=O)c2nc(SCc3ccccc3F)ncc2Cl)s1 | . | / | . | . | / | .
COc1ccc(CN2CCN(CCCCOc3ccc(Cl)cc3)CC2)c(OC)c1OC | 18µM | .[11.4 µM] | ? | 14µM | . | 6.3µM
CCOC(=O)c1cc(-c2ccccc2)sc1NC(=O)c1ccc(OC)cc1 | . | . | ? | ? | . | ?
Cc1cc(CNC(=S)Nc2ccc(S(=O)(=O)Nc3ncccn3)cc2)nn1C | . | / | . | / | . | .
CCC(=O)N1CCc2cc(Br)cc(S(=O)(=O)N3CCN(c4ccccc4OC)CC3)c21 | . | / | . | . | / | .
COc1ccc(NC(=O)C(NCC(C)C)c2ccccc2)cc1Cl (stereo unspecified) | 40µM | / | 16µM | 50µM | . | 4.5µM
COC(=O)c1c(NC(=O)CCCOc2cccc(C)c2)sc2c1C(C(=O)OC)CC2 (stereo unspecified) | 35.5µM | / | ? | 1.12µM | / | ?
C=CCN1C(=O)CN=C1Nc1cccc(C)c1 | ? | . | . | 35µM | . | .
O=c1c(-c2cccc(F)c2)nc2cncnc2n1C1CC1 | / | / | / | .[12.7 µM] | / | /
COc1cccc(-n2nnnc2SCC(=O)NCc2ccco2)c1 | . | . | . | ? | . | .
Cc1cc(C)c2nc(N3CCCC(C(=O)NCc4ccccc4F)C3)sc2c1 (stereo unspecified) | . | / | . | . | / | .
COc1ccccc1Nc1nc(N)nc(CN2CCCCC2)n1 | . | / | . | ? | . | .
COC(=O)C1=C(C)N=c2s/c(=C3\C(=O)Nc4ccccc43)c(=O)n2C1c1ccccc1 (stereo unspecified) | 7.9µM | ? | / | 7.9µM | / | /
O=[N+]([O-])c1ccc(C2=Nn3c(Cn4nnc5ccccc54)nnc3SC2)cc1 | . | / | ? | / | . | 56.2µM
CN(Cc1n[nH]c(=S)n1C)S(=O)(=O)c1ccccc1 | . | . | . | / | / | 5.62µM
CCc1ccccc1NC1=NCC(=O)N1Cc1ccc2c(c1)OCO2 | . | . | . | . | . | .[11.4 µM]
Cc1ccc(S(=O)(=O)Cn2nnnc2CN(Cc2ccco2)Cc2cccs2)cc1 | . | . | . | 20µM | . | .
O=c1c2ccccc2nc(/C=C/c2ccccc2)n1CCc1ccccc1 | . | . | . | . | . | .
OC(CNCc1ccco1)COc1ccccc1 (stereo unspecified) | . | . | . | . | . | .
O=C(Nc1cccc(C(F)(F)F)c1)c1cc(CN2CCOCC2)on1 | . | / | . | . | / | .

High-throughput results deposited in PubChem BioAssay by National Center for Advancing Translational Sciences (NCATS).
